# Results as given in ChEMBL document CHEMBL1961873, “Compounds: GSK PKIS; Assays: Nanosyn kinase panel” (2012).
# Legend:
# [1] = target: Protein kinase C gamma type (Homo sapiens) (UniProt P05129); conditions: at 1 µM;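 note: each value is an averaged percent inhibition of the enzyme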
# [2] = target: T1, Protein kinase C iota type (Homo sapiens) (UniProt P41743); conditions: at 0.1 µM
# T1 sequence (whole entry): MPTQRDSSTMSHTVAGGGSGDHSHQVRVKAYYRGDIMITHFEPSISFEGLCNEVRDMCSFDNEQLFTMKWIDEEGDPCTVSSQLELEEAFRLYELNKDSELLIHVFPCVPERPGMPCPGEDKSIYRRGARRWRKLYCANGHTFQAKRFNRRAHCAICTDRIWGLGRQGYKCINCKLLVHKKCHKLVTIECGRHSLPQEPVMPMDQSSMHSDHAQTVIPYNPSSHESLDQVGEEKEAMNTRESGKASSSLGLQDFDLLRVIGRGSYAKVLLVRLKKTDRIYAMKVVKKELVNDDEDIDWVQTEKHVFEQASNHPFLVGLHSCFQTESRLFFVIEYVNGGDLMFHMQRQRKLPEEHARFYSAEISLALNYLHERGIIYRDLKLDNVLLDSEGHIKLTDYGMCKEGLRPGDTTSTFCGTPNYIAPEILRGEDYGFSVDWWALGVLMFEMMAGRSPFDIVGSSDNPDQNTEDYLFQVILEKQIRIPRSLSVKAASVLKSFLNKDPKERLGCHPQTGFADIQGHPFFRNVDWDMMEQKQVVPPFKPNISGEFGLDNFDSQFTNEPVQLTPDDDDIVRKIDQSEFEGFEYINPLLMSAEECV
# [3] = target: T1, Protein kinase C iota type (Homo sapiens); conditions: at 1 µM
# [4] = target: Protein kinase C theta type (Homo sapiens) (UniProt Q04759); conditions: at 0.1 µM
# Chain of Protein kinase C theta type (Homo sapiens) (Q04759 whole entry, looked up): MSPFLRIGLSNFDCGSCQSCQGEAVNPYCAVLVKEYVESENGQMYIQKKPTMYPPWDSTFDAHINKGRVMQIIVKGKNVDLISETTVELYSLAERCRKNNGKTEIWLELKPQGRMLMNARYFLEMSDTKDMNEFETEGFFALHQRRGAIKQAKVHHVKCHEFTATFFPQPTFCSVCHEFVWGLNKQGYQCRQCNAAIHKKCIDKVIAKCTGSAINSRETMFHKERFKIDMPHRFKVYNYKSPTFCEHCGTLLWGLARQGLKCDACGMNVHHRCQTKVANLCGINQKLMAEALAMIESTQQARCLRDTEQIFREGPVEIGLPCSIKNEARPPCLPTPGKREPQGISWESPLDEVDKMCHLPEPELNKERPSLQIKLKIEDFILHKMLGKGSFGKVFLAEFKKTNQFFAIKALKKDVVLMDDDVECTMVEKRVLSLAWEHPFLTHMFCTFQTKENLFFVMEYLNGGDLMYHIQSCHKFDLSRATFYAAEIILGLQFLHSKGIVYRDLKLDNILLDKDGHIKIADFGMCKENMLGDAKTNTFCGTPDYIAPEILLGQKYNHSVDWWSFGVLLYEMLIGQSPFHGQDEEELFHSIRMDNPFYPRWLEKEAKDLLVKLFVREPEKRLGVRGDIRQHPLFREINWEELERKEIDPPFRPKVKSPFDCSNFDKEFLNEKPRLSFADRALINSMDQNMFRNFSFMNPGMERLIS
# [5] = target: Protein kinase C theta type (Homo sapiens) (UniProt Q04759); conditions: at 1 µM
# [6] = target: Protein kinase C beta type (Homo sapiens) (UniProt P05771); conditions: at 0.1 µM
# Chain of Protein kinase C beta type (Homo sapiens) (P05771 2-671 limits assumed): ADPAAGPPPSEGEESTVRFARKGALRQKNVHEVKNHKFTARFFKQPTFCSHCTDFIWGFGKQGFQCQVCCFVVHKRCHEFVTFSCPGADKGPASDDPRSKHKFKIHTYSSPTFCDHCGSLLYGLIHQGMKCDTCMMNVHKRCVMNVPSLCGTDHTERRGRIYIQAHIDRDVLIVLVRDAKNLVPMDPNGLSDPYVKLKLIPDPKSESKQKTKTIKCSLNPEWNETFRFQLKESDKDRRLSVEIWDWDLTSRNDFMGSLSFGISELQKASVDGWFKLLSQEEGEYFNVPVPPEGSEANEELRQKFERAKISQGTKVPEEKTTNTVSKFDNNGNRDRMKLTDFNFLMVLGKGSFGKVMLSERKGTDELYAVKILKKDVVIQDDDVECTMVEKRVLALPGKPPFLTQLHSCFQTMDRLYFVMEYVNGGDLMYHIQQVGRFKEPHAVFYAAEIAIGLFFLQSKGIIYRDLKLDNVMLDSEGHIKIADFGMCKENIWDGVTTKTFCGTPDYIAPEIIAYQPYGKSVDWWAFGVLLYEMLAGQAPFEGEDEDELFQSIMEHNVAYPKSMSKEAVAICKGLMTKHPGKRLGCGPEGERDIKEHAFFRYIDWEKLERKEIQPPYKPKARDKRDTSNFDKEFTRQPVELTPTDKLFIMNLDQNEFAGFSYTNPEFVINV
# [7] = target: Protein kinase C beta type (Homo sapiens) (UniProt P05771); conditions: at 1 µM
# [8] = target: T2, Serine/threonine-protein kinase D1 (Homo sapiens) (UniProt Q15139); conditions: at 0.1 µM
# T2 sequence (whole entry): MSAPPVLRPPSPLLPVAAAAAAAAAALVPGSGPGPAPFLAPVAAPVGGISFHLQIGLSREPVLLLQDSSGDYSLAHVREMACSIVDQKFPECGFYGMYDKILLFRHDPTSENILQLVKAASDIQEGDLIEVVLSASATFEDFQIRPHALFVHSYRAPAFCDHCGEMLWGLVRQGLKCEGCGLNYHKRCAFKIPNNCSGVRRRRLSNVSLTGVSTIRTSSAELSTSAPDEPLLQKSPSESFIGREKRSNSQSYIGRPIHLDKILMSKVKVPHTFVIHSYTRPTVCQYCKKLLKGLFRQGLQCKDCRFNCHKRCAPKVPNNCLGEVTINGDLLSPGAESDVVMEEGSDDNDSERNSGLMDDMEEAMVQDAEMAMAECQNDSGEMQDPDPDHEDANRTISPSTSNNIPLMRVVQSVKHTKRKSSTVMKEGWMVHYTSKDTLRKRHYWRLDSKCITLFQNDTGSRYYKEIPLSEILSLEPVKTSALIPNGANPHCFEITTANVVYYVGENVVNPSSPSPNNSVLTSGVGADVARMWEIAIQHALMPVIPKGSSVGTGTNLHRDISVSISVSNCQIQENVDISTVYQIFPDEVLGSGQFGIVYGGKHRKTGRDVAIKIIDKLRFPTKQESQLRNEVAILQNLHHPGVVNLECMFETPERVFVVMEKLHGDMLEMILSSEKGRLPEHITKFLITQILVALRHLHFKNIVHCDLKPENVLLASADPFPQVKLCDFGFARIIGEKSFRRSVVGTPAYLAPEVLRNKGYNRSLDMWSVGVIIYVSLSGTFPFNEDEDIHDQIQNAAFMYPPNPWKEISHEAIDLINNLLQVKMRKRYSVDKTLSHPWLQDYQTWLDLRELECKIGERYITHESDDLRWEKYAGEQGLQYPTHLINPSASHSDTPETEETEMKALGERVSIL
# [9] = target: T2, Serine/threonine-protein kinase D1 (Homo sapiens); conditions: at 1 µM
# [10] = target: T3, Serine/threonine-protein kinase D2 (Homo sapiens) (UniProt Q9BZL6); conditions: at 0.1 µM
# T3 sequence (whole entry): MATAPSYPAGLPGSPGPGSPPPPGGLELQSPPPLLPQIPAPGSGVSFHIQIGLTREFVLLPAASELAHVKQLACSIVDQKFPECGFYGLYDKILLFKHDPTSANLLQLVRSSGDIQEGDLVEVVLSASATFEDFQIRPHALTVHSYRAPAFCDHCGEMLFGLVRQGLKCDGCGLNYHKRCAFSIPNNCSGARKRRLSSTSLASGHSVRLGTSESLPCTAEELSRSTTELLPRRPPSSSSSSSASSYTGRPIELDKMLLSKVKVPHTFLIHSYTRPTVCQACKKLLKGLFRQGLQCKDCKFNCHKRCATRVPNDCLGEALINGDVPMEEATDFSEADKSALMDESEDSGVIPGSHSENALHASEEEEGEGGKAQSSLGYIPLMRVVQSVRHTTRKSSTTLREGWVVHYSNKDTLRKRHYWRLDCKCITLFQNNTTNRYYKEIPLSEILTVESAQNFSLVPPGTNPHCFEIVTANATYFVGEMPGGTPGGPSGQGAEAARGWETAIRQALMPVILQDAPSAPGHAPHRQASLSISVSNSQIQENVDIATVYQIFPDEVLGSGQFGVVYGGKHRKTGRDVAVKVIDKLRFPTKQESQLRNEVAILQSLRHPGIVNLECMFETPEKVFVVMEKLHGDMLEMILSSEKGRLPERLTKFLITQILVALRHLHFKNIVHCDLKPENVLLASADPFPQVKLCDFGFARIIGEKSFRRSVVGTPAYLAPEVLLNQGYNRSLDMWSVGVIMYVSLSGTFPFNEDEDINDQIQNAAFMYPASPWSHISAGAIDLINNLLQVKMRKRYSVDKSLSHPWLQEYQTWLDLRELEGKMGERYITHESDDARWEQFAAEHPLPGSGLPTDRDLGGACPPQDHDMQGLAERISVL
# [11] = target: T3, Serine/threonine-protein kinase D2 (Homo sapiens); conditions: at 1 µM
# [12] = target: T4, Serine/threonine-protein kinase D3 (Homo sapiens) (UniProt O94806); conditions: at 0.1 µM
# T4 sequence (whole entry): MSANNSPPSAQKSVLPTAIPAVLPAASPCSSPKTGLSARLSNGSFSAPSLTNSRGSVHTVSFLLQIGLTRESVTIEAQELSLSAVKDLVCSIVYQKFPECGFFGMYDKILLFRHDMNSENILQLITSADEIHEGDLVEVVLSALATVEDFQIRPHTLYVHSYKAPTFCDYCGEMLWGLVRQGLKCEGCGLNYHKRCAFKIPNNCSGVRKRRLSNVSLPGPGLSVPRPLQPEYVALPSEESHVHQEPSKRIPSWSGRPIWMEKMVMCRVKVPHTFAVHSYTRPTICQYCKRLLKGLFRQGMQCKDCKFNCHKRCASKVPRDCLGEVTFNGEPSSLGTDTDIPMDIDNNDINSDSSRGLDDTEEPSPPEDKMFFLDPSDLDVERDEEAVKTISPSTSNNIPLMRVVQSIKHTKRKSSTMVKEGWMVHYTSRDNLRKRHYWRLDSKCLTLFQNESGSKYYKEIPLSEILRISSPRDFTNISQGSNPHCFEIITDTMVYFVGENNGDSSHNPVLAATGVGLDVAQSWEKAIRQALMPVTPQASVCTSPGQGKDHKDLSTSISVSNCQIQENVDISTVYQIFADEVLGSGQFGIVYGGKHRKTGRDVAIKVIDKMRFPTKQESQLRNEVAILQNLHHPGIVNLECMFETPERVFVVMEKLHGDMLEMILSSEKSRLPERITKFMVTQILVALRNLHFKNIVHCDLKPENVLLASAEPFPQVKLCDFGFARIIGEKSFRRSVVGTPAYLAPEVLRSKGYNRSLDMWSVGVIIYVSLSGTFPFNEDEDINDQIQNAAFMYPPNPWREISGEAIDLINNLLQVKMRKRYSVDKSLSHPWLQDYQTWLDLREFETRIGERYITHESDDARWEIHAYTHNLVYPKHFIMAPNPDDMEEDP
# [13] = target: T4, Serine/threonine-protein kinase D3 (Homo sapiens); conditions: at 1 µM
# [14] = target: T5, cGMP-dependent protein kinase 1 (Homo sapiens) (UniProt Q13976); conditions: at 0.1 µM
# T5 sequence (whole entry): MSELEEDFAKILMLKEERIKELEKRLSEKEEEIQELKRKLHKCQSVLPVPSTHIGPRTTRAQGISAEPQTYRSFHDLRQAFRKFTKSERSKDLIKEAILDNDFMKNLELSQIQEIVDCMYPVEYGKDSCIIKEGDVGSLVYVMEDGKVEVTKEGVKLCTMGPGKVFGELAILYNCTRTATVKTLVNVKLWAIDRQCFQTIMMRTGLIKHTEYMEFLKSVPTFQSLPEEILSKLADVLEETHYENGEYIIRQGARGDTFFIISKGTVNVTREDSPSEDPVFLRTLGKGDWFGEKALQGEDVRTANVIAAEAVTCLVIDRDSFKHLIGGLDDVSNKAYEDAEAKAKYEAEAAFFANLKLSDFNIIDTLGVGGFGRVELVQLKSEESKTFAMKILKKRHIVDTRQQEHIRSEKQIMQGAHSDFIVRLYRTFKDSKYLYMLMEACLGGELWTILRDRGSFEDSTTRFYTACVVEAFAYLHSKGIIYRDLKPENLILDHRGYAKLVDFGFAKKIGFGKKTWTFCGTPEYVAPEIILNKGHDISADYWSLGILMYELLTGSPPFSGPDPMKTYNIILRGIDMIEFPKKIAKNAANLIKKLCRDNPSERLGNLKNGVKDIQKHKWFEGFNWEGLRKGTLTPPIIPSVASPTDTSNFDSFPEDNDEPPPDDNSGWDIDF
# [15] = target: T5, cGMP-dependent protein kinase 1 (Homo sapiens); conditions: at 1 µM
# [16] = target: T6, cGMP-dependent protein kinase 2 (Homo sapiens) (UniProt Q13237); conditions: at 0.1 µM
# T6 sequence (whole entry): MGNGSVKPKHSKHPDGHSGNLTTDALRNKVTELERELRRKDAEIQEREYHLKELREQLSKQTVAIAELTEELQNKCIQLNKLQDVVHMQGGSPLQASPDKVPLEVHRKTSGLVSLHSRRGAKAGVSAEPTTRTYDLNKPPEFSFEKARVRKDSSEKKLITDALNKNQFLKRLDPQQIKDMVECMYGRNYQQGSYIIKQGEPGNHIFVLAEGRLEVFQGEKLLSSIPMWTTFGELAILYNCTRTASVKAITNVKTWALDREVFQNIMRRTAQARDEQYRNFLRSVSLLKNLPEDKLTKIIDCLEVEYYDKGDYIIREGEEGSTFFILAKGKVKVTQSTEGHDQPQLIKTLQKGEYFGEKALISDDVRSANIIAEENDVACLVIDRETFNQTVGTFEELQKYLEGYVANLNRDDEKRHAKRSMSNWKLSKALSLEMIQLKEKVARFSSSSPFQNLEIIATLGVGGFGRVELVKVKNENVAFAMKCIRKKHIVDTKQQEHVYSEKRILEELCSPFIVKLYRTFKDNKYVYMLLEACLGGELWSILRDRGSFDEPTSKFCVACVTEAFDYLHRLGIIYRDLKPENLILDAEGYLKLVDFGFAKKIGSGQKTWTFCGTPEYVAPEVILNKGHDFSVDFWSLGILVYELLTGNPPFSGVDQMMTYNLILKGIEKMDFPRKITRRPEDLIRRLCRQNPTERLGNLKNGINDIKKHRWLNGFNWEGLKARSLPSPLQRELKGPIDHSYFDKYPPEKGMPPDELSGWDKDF
# [17] = target: T6, cGMP-dependent protein kinase 2 (Homo sapiens); conditions: at 1 µM
# [18] = target: T7, cAMP-dependent protein kinase catalytic subunit PRKX (Homo sapiens) (UniProt P51817); conditions: at 0.1 µM
# T7 sequence (whole entry): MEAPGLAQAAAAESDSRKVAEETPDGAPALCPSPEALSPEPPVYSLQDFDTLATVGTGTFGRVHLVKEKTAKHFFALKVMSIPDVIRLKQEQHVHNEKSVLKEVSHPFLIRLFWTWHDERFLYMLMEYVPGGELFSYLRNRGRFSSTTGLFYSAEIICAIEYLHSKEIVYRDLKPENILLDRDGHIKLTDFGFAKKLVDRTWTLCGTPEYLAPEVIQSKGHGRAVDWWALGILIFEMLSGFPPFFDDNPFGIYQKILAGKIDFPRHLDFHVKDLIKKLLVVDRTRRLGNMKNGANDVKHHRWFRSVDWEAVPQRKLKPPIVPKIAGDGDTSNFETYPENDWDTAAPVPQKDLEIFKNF
# [19] = target: T7, cAMP-dependent protein kinase catalytic subunit PRKX (Homo sapiens); conditions: at 1 µM
# [20] = target: Rho-associated protein kinase 1 (Homo sapiens) (UniProt Q13464); conditions: at 0.1 µM;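 note: values are mean percent inhibition of ROCK1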
# Chain of Rho-associated protein kinase 1 (Homo sapiens) (Q13464 2-1354 limits assumed): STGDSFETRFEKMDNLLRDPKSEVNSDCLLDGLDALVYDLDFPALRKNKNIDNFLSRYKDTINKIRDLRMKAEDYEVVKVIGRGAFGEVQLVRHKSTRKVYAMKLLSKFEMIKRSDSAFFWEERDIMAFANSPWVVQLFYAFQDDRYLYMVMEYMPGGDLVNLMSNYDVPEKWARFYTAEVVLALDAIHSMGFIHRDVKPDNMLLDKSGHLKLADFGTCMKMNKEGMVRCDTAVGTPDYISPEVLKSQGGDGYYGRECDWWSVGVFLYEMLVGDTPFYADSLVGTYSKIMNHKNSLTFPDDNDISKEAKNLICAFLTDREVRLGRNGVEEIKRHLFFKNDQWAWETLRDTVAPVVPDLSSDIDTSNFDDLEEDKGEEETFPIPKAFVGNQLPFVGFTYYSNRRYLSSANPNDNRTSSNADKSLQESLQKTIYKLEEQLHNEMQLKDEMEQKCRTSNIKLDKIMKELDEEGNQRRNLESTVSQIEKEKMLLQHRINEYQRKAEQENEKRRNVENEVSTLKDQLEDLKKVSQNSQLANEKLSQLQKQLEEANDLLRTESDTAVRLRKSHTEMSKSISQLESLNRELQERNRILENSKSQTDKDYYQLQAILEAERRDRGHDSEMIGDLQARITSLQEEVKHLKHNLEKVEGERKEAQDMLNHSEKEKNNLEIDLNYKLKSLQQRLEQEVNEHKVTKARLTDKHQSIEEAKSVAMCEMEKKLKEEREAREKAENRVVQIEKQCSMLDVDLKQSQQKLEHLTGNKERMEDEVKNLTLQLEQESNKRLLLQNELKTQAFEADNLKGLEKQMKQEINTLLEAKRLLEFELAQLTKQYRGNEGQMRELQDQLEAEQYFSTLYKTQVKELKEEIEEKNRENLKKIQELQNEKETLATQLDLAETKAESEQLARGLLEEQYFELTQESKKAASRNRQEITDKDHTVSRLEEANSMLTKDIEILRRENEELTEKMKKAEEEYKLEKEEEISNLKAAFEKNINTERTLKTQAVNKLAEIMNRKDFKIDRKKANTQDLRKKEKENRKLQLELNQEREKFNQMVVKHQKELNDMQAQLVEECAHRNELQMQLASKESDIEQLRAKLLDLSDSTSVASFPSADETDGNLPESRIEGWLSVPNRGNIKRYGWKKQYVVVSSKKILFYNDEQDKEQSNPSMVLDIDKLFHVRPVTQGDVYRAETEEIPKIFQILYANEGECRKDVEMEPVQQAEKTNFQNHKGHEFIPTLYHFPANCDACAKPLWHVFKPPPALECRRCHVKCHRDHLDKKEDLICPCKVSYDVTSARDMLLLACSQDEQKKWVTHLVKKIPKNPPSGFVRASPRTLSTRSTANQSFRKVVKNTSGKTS
Structure (SMILES),inhibition [1],inhibition [2],inhibition [3],inhibition [4],inhibition [5],inhibition [6],inhibition [7],inhibition [8],inhibition [9],inhibition [10],inhibition [11],inhibition [12],inhibition [13],inhibition [14],inhibition [15],inhibition [16],inhibition [17],inhibition [18],inhibition [19],inhibition [20]
COC(=O)c1ccc2c(c1)C(=Cc1cc(Br)c(O)c(Br)c1)C(=O)N2,0.79%,1.17%,0.96%,1.25%,1.86%,1.12%,1.9%,5.07%,7.26%,4.47%,3.79%,4.47%,5.87%,2.45%,5.8%,1.59%,6.29%,1.47%,1.86%,2.01%
COc1cc(Nc2nccc(-c3cnn4ncccc34)n2)cc(OC)c1,16.8%,-0.04%,0.62%,0.09%,6.77%,1.8%,16.9%,1.77%,16.4%,2.57%,15.9%,-0.68%,19.6%,12.2%,57.2%,3.45%,24.4%,0.67%,0.29%,0.75%
COc1ccc2ncnc(Nc3ccc(OCc4ccccc4)cc3)c2c1,5.03%,0.61%,-0.95%,1.21%,1.19%,0.9%,1.9%,3.89%,3.35%,0.24%,2.88%,0.89%,2.6%,0.77%,1.95%,0.94%,2.5%,1.23%,1.9%,-0.05%
